Experiment [1] in a line: Viability qHTS for spleen associated tyrosine kinase inhibitor (SYKi) naive MV4-11 cells (AID 1963823). Further: nearly all actives have a fitted effect of over 40% in size. In outline:
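Seeding of 500 SYKi-naive MV4-11 cells per well onto pre-dispensed compounds preceded a 72 hr incubation at 37 C. Luminescent CellTiter-Glo signal, read after 10 min at room temperature, reflected viable cells.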
On the technique in general: Quantitative high-throughput screening tests each substance at several concentrations.

The nature of experiment [2]: Viability qHTS for spleen associated tyrosine kinase inhibitor (SYKi) drug resistant MV4-11 cells (AID 1963824). Further: nearly all actives have a fitted effect of over 35% in size. A digest of the protocol: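 CellTiter-Glo luminescence, read 10 min after reagent addition, reports viability after a 72 hr compound exposure. Cells are an MV4-11 line made resistant to SYK inhibition, seeded at 500 per well onto compound-containing plates.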

The structures appear in SMILES notation. Results filed as inconclusive are left out. Unmarked numbers belong to inactive results. Active and inactive are the calls of the source. The call rests on the fitted dose curve; in most records, active means well fitted cell-killing curve with a large enough effect; inconclusive means small, poorly fitted or top-dose-only effect, or effect the other way; inactive means no such curve, though single readings can be large or run the other way.
Potency means the concentration at half of the fitted maximal effect.

Consider `COc1cc(C)c(C(=O)O[C@@H]2[C@H](O)[C@@H](CO)O[C@H]2n2ccc(=O)[nH]c2=O)c(OC)c1`, for which the Potency result in experiment [1] and in experiment [2] was “inactive” throughout.
`C=C[C@H]1[C@H](O[C@@H]2O[C@H](CO)[C@@H](O)[C@H](O)[C@H]2O)OC=C(C(=O)OC)[C@H]1CC(=O)O`: the Potency entry in experiment [1] and in experiment [2] was “inactive” in each case.
On to `CC1CCC2(NC1)OC1C(O)C3C4CCC5CC(O[C@@H]6O[C@H](CO)[C@@H](O)[C@H](O)[C@H]6O[C@@H]6O[C@@H](C)[C@H](O)[C@@H](O)[C@H]6O)CCC5(C)C4CCC3(C)C1C2C` (some centres not stated), for which the Potency entry in experiment [1] and in experiment [2] was “inactive” throughout.
Consider `CC(=O)OC[C@]12[C@@H](OC(=O)c3ccoc3)C[C@@H]3[C@@H](OC(C)=O)[C@]1(OC3(C)C)[C@@](C)(O)C[C@H](OC(=O)c1ccoc1)[C@@H]2OC(=O)c1ccoc1`, for which the Potency entry in experiment [1] and in experiment [2] was “inactive” throughout.
Regarding `O=C(/C=C/c1ccc(O)c(O)c1)O[C@H]1[C@H](OC2CCCCC2O)O[C@H](CO)[C@@H](O)[C@@H]1O` (some centres not stated), the Potency entry in experiment [1] and in experiment [2] was “inactive” throughout.
`CC12CC34C=CC(=O)C(C)(CCC(=O)O)C3C(CC1C4)O2` (configuration not stated): the Potency entry in experiment [1] and in experiment [2] was “inactive” throughout.
With `CC[C@H](C)[C@@H]([C@@H](CC(=O)N1CCC[C@H]1[C@H](OC)[C@@H](C)C(=O)N[C@@H](Cc1ccccc1)c1nccs1)OC)N(C)C(=O)[C@@H](NC(=O)[C@H](C(C)C)N(C)C)C(C)C`, the Potency entry in experiment [1] and in experiment [2] was “inactive” each time.
In the case of `O=C(Nc1cc(-c2ccccc2)nn1-c1ccccc1)c1ccc([N+](=O)[O-])cc1`, in experiment [1], the Potency entry is “inactive”. Further, in experiment [2], the Potency was 18.4 µM (active).
As for `CC(C)[C@H]1CC[C@@]2(O)COC(=O)[C@H]2[C@@H]1/C=C(\CO)C(=O)O`, the Potency entry in experiment [1] and in experiment [2] was “inactive” throughout.
As for `O=C(CCc1ccccc1)c1c(O)c([C@@H]2O[C@H](CO)[C@@H](O)[C@H](O)[C@H]2O)c(O)c([C@@H]2O[C@H](CO)[C@@H](O)[C@H](O)[C@H]2O)c1O`, the Potency entry in experiment [1] and in experiment [2] was “inactive” in each case.
Regarding `C=C[C@H](/C=C\c1ccc(O)cc1)c1ccc(O)cc1`, the Potency in experiment [1] and in experiment [2] was 18.4 µM (active) in each case.
For the compound `C=C[C@H]1[C@H](O[C@@H]2O[C@H](CO)[C@@H](O)[C@H](O)[C@H]2O)OC=C(C(=O)OC)[C@H]1C[C@@H]1N[C@H](C(=O)O)Cc2c1[nH]c1ccccc21`, the Potency entry in experiment [1] and in experiment [2] was “inactive” each time.
In the case of `C[C@@H]1O[C@@H](O[C@H]2[C@H](OC(=O)[C@]34CCC(C)(C)C[C@H]3C3=CCC5[C@@]6(C)CC[C@H](O[C@@H]7O[C@H](C(=O)O)[C@@H](O)[C@H](O)[C@H]7O[C@@H]7O[C@H](CO)[C@H](O)[C@H](O)[C@H]7O)[C@@](C)(C=O)C6CC[C@@]5(C)[C@]3(C)C[C@H]4O)O[C@H](C)[C@H](O[C@@H]3O[C@H](C)[C@H](O)[C@H](O)[C@H]3O)[C@@H]2O)[C@H](O)[C@H](O)[C@H]1O[C@@H]1OC[C@@H](O)[C@H](O[C@@H]2O[C@H](CO)[C@@H](O)[C@H](O)[C@H]2O)[C@H]1O` (some centres not stated), in experiment [1], the viability (% of control) was 5.74% [at 4.97 µM]. For the same compound, the viability, % of control in experiment [2] was 5.67% [at 4.97 µM].
As to `COC(=O)C1=COC(O[C@@H]2O[C@H](CO)[C@@H](O)[C@H](O)[C@H]2O)[C@@H]2[C@@](C)(O)[C@@H](OC(=O)/C=C/c3ccccc3)C[C@]12O` (some centres not stated), the Potency result in experiment [1] and in experiment [2] was “inactive” in each case.
For the compound `CC(C)[C@@H](C)/C=C/[C@@H](C)[C@H]1CC[C@H]2C3=CC=C4C[C@@H](O)CC[C@]4(C)[C@H]3CC[C@]12C`, the Potency entry in experiment [1] and in experiment [2] was “inactive” in each case.
Take `CC(CCC1(O)OC2CC3C4CCC5CC(O[C@@H]6O[C@H](CO)[C@@H](O)[C@H](O)[C@H]6O[C@@H]6O[C@@H](C)[C@H](O)[C@@H](O)[C@H]6O)C(O)CC5(C)C4CCC3(C)C2C1C)CO[C@@H]1O[C@H](CO)[C@@H](O)[C@H](O)[C@H]1O` (some centres not stated): in experiment [1], the viability (% of control) was 87.7% [at 9.25 µM]. The viability, % of control in experiment [2] was 109% [at 9.25 µM].
With `CCCC(=O)O[C@]1(C(=O)CCl)[C@@H](C)C[C@H]2[C@@H]3CCC4=CC(=O)C=C[C@]4(C)[C@@]3(F)C(=O)C[C@@]21C`, the Potency is 11.9 µM (active) in experiment [1] and 13.3 µM (active) in experiment [2].
For `CN(Cc1ccc(C(C)(C)C)cc1)Cc1cccc2ccccc12` the same measures were “inactive” and “inactive”.
For `COc1cc(C(CO)CO[C@@H]2O[C@H](CO)[C@@H](O)[C@H](O)[C@H]2O)ccc1O` (some centres not stated) the same measures were “inactive” and “inactive”.
For `CC(C)(O)CC(CO)NC(=O)CC(O)CC(=O)Cc1ccccc1` (configuration not stated), the Potency entry in experiment [1] and in experiment [2] was “inactive” each time.
For `CC1=C(C(=O)OC2OC(COC3OC(CO)C(O)C(O)C3O)C(O)C(O)C2O)C(C)(C)CCC1` (configuration not stated), the Potency result in experiment [1] and in experiment [2] was “inactive” each time.

Source of the values: PubChem BioAssay (NCATS).
